Screening results from PubChem BioAssay.
HT1080-NT tox – kills 2HG-producing HT-1080-NT fibrosarcoma cells; AID 686970; 360,000 compounds, 1.6% hits; Potency, µM (series often up to 46.1 µM), for the others: top-dose activity, negative = less viability, hits mostly cytotoxic; HT-1080-NT fibrosarcoma viability, CellTiter-Glo ATP luminescence, 48 h;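 also: NT is the 2HG producing partner of a matched IDH1 knockdown line; 0% = DMSO-treated cells and -100% = media-only wells without cells; nearly all actives have a fitted effect of over 55% in size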
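HT-1080-NT fibrosarcoma cells (2HG-overproducing), 750 cells/well in RPMI with 5% FBS, dosed after 2 h and incubated 48 h at 37C. CellTiter-Glo luminescence normalized to DMSO and no-cell wells; concentration-response curves fitted and classed.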
KB-3-1 tox – kills parental KB-3-1 adenocarcinoma cells | KB-3-1 viability, CellTiter-Glo ATP luminescence, 72 h | Potency, µM (series often up to 46.1 µM), hits mostly cytotoxic | 400,000 compounds, 1.4% hits; also: nearly all actives have a fitted effect of over 60% in size
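Using CellTiter-Glo luminescence, growth of non-resistant KB-3-1 adenocarcinoma cells is assessed 72 h after pin-tool compound addition at 37 °C. Normalized responses across the concentration series yield fitted curves.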
DT40 TDP1 no CPT – qHTS for Inhibitors of human tyrosyl-DNA phosphodiesterase 1 (TDP1): qHTS in cells in absence of CPT; DT40 Tdp1-/- hTDP1 cells, no CPT, ATP luminescence, 48 h; Potency, µM (highest dose often 46.2 µM), without a hit: at the highest dose activity change, negative = growth inhibition, usual class: inhibitors; 420,000 compounds, 15% hits; also: nearly all actives have a fitted effect of over 55% in size
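Compound effects on proliferation are scored in DT40 Tdp1-/-;hTDP1 cells in the absence of CPT. ATP levels (CellTiter-Glo luminescence) are recorded after a ≥48 hr, 37 °C incubation.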
HT1080 IDH1KD tx – kills HT-1080 cells with IDH1 knockdown. AID 686971. Potency, µM (doses to about 46.1 µM), for the others: at the top dose activity, negative = toxicity, actives largely listed as cytotoxic. 360,000 compounds, 2% hits. HT-1080 IDH1 knockdown viability, ATP luminescence, 48 h;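 also: 0% = DMSO wells and -100% = cell-free medium wells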
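Assay cells: HT-1080 with IDH1 knockdown, 750 per well, RPMI/5% FBS. Exposure: 48 h at 37 °C following 2 h pre-incubation. Read: CellTiter-Glo luminescence; fitted concentration-response, curve class assigned.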
KB-V1 cytotox – kills drug-selected multidrug resistant KB-V1 cells. Potency, µM (titrated, usually from 46.1 µM), hits mostly cytotoxic. KB-V1 MDR cells viability, CellTiter-Glo, 72 h. 400,000 compounds, 3.4% hits; also: nearly all actives have a fitted effect of over 60% in size
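Compound-treated KB-V1 multidrug-resistant cells, 72 h, 37 degrees C; viability by CellTiter-Glo. Fitted qHTS curves give the values.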
TDP1 cell CPT – DT40-hTDP1 cell growth loss with CPT; 420,000 compounds, 12% hits; chicken DT40 Tdp1-/-;hTDP1 cells + 20 nM CPT, ATP luminescence, 48 h; Potency, µM (top dose mostly 46.2 µM), without a hit: top-dose activity change, negative = growth inhibition, usual class: inhibitors; also: nearly all actives have a fitted effect of over 55% in size
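Cell growth measured by CellTiter-Glo luminescence after a minimum 48 h, 37 C compound exposure with 20 nM CPT in Tdp1-knockout DT40 cells stably expressing hTDP1, seeded 400/well; qHTS titration format.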
An asterisk follows results filed as active; i = inactive; u = inconclusive; x = not tested or not shown; [ ] = remark or other dose. Compounds with a hit are over-represented: about 19% of the library has one in this group of screens. Calls follow the shape of the dose curve; as a rule, active = well fitted curve in the direction sought with a large enough effect; inconclusive = small, poorly fitted or top-dose-only effect, or another doubt; inactive = no such curve, though single readings can be large; an effect the other way counts as inactive or inconclusive. Unless noted, % is scaled to controls: 0 for no effect and ±100 for the full control effect; potency is read from the fitted curve at half-maximal effect.

SMILES	HT1080-NT tox	KB-3-1 tox	DT40 TDP1 no CPT	HT1080 IDH1KD tx	KB-V1 cytotox	TDP1 cell CPT
CCN(CC)CCN(C(=O)c1ccc2c(c1)OCCO2)c1nc2cc3c(cc2s1)OCO3	0%	i	-15%	-2%	i	-25%
O=S(=O)(Nc1ccc(F)cc1F)c1ccc(Br)s1	x	i	-20%	x	i	-23%
Cc1ccc(C(=O)Nc2ccc(-n3c(C)nc4ccccc4c3=O)cc2)cc1[N+](=O)[O-]	x	i	7.3µM*	x	i	9.2µM*
Cn1cnc2c(=O)oc3ccc(S(=O)(=O)N4CCN(c5ccccc5F)CC4)cc3c21	x	i	-23%	x	u	-9%
CN=C1NN=C(c2cc(C)n(-c3c(C)n(C)n(-c4ccccc4)c3=O)c2C)CS1	3%	u	-17%	10%	i	-5%
CCC(C)(C)n1nnnc1C(c1cc2cc(OC)c(OC)cc2[nH]c1=O)N1CCc2ccccc21 (stereo not given)	u	i	u	u	i	20µM*
CCCCN1C(=O)C(CC(=O)NCc2ccco2)CC(C(=O)N(C(C)C)C(C)C)=C1C (stereo not given)	17%	i	-1%	13%	i	0%
O=S(=O)(c1cccc(Cl)c1Cl)N1CCN(C(=S)NCCCN2CCOCC2)CC1	-26%	i	21µM*	u	u	u
Cc1ccc(-n2c(=O)c3cccnc3n2CC(=O)Nc2cc(Cl)ccc2C)cc1	x	i	-21%	x	i	-15%
C[N+](C)(C)C/C=C1/COCO1	19%	i	u	23%	i	18µM*
CCN1CCN(C(=O)CN(c2cccc(Br)c2)S(=O)(=O)c2ccccc2)CC1	-5%	i	-21%	-3%	i	-16%
CC(C)C(c1nnnn1Cc1cccs1)N1CCN(C(=O)c2ccco2)CC1 (stereo not given)	-1%	i	-6%	2%	u	9%
COc1ccc(NC(=O)CC2C(=O)N(CCc3ccccc3)C(=S)N2Cc2cccnc2)cc1 (stereo not given)	-28%	i	u	u	15µM*	u
Cc1c(C(=O)NC(C)c2ccncc2)oc2ccccc12 (stereo not given)	10%[9.24 µM]	i	-3%	-6%	i	-3%
CCOC(=O)c1cn(Cc2ccccc2)c2cc(C)nn2c1=O	10%	i	-23%	0%	i	2%
N#C/C(=C(/O)c1cccs1)c1nc2ccccc2[nH]1	-2%	i	-21%	1%	u	u
Cc1c(NC(=O)COC(=O)c2ccc(Cl)nc2)c(=O)n(-c2ccccc2)n1C	12%	i	-7%	-1%	i	4%
CC(C)CC(=O)Nc1cccc(-c2cn3cccnc3n2)c1	x	i	-27%	x	i	-10%
COc1ccc(CNc2ccncc2)c(OC)c1OC	-17%	i	-22%	-9%	i	u
COC(=O)[C@@]12CCCN1[C@H](c1ccc(-c3ccc(F)cc3)cc1)[C@H]1C(=O)N(C)C(=O)[C@H]12	-3%	i	u	-3%	i	u
Cc1cnc(C(=O)Nc2nccs2)cn1	9%	i	-27%	5%	i	-6%
COc1ccc(C(=O)Nc2ccc(C(=O)N3CCCCC3)cc2)cc1OC	-7%	i	-16%	-8%	u	-25%
Cc1ccc(-c2nc(C)sc2CC(=O)OCC(=O)Nc2ccc(F)c(Cl)c2)cc1	-1%	i	-8%	1%	i	-3%
Cn1c(C2CCC2)nc2cc(C(=O)N3CCOc4ccccc4C3)cc(NC(=O)C3CCCO3)c21 (stereo not given)	x	x	-7%	x	x	24%[9.04 µM]
COc1ccc(S(=O)(=O)N2CCC(C(=O)N[C@@H](C)C(=O)NC3CCCC3)CC2)cc1	0%	i	u	11%	i	16µM*
SMILES	HT1080-NT tox	KB-3-1 tox	DT40 TDP1 no CPT	HT1080 IDH1KD tx	KB-V1 cytotox	TDP1 cell CPT
COc1ccc(NC(=O)CSc2nnc3n2CCCCC3)cc1OC	u	i	0.21µM*	-2%	i	2%
CC(C)(C)c1cc(CCC(=O)NCCc2ccccn2)cc(C(C)(C)C)c1O	-1%	i	u	-11%	u	u
CCOC(=O)C1=CN(CC)S(=O)(=O)NC1CCc1ccccc1 (stereo not given)	0%	i	-30%	-10%	i	-14%
CC(C)C1(C)NC(c2ccc3c(c2)OCO3)=CC(c2ccccc2O)N1 (stereo not given)	x	i	13µM*	x	i	u
O=C(NC(c1ccc(Cl)cc1)c1cccnc1)C1CCN(CCOc2ccc(Cl)cc2Cl)CC1 (stereo not given)	18µM*	i	u	18µM*	i	u
CC1(C)Cc2nc3sc4c(NCCO)ncnc4c3cc2CS1	-3%	i	21µM*	1%	i	u
CCCc1cc(C(=O)Nc2c(C)nn(Cc3ccc(Cl)c(Cl)c3)c2C)no1	x	u	26µM*	x	u	13µM*
O=S(=O)(c1ccccc1)N1CCC2(CCCN(c3ccncc3)C2)CC1	x	x	1.2µM*	x	x	2.1µM*
CCn1cc([N+](=O)[O-])c(C(=O)N2N=C(c3ccc(OC)cc3OC)CC2c2ccccc2O)n1 (stereo not given)	-8%	i	15µM*	-4%	u	u
O=c1cc2nc(-c3ccccc3F)nc(SCc3ccc(Br)cc3)n2[nH]1	x	i	12µM*	x	i	18µM*
COC(=O)C1CSC(c2ccc(Cl)cc2)N1C(=O)c1ccccc1 (stereo not given)	-8%	i	18µM*	0%	i	21µM*
